Laboratory results taken from PubChem BioAssay.
Activity calls are given as the source filed them. How the calls were made is not given here. Where a SMILES comes first, the peptide text is derived from it. The star is where a group is joined. Boc = CC(C)(C)OC(=O)*

Legend:
[1] = system: Botulinum neurotoxin type F light chain protease (Clostridium botulinum); experiment: Clostridium botulinum type F light chain protease inhibitors, microsphere substrate cleavage, validation (AID 588459); conditions: multiplex microsphere protease substrate cleavage assay, flow cytometry; at 10 µM; stronger effect = higher value
[2] = molecular target: Botulinum neurotoxin type A (Clostridium botulinum) (UniProt P0DPI0); experiment: BoNT/A light chain protease inhibitors, biochemical, multiplex microsphere flow cytometry, validation set (AID 588460); conditions: at 10 µM, stronger effect = higher value
Botulinum neurotoxin type A (Clostridium botulinum), sequence (P0DPI0 whole entry, looked up): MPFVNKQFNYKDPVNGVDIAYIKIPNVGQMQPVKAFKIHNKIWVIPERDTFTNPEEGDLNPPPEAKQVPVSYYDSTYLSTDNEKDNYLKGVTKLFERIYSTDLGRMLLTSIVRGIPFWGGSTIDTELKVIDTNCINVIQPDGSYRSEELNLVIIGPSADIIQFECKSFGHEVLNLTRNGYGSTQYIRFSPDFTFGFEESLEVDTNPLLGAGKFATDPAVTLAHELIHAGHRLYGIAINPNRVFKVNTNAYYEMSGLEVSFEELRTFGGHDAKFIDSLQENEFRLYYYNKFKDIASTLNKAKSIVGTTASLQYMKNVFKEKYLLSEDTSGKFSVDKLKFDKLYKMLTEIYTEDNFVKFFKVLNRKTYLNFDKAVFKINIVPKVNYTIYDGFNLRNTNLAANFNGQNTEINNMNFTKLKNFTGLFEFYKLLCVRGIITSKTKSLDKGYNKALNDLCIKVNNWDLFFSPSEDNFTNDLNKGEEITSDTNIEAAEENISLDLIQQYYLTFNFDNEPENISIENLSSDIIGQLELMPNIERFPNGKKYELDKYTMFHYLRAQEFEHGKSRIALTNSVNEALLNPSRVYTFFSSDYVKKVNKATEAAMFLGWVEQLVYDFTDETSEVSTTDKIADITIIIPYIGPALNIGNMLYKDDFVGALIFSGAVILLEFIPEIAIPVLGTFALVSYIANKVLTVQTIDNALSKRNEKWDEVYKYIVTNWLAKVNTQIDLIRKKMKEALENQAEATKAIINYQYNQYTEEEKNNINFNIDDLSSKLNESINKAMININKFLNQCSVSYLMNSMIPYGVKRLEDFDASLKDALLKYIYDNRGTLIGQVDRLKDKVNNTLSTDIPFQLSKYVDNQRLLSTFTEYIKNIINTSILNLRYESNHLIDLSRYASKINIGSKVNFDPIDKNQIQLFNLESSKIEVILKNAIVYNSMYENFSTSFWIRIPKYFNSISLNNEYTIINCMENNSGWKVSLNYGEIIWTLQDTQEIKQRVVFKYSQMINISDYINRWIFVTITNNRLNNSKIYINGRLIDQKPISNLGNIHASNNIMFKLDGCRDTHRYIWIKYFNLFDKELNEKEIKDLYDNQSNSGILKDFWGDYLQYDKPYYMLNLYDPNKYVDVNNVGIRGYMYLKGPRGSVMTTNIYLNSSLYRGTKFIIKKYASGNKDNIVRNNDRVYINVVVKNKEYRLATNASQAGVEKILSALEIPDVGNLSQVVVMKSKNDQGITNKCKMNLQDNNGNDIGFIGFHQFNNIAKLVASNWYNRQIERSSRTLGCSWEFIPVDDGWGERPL

[3] = molecular target: Lethal factor (Bacillus anthracis) (UniProt P15917); experiment: Bacillus anthracis lethal factor inhibition, microsphere flow cytometry protease assay, validation at 10 µM (AID 588461); conditions: multiplex microsphere protease cleavage assay, stronger effect = higher value
Lethal factor (Bacillus anthracis), sequence (P15917 whole entry, looked up): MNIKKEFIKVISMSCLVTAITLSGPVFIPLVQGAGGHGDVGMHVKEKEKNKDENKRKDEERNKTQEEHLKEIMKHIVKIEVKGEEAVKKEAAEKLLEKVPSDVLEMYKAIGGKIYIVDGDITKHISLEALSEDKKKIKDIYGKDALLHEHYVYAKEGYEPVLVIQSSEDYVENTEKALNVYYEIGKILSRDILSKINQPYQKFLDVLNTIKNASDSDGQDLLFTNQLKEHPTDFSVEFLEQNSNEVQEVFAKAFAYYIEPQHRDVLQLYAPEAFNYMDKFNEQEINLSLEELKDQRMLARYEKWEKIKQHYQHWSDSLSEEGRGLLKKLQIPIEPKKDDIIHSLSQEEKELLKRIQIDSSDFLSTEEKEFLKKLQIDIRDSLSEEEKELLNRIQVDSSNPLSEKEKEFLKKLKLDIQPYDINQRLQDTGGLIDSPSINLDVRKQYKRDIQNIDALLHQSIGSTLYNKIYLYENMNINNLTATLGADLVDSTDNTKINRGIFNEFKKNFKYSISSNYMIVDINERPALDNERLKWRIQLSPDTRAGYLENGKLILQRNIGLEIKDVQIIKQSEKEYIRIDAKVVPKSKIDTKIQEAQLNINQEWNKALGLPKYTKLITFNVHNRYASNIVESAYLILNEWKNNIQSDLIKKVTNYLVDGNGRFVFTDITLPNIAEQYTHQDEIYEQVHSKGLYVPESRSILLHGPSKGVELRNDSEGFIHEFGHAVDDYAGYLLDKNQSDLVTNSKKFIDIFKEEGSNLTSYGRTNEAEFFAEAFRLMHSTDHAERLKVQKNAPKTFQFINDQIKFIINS

Measured: inhibition

COc1cc2c(cc1OC)/C(=C/c1ccc(Cl)cc1)C(=O)OC2
inactive: [1] -0.2% | [2] 0.8% | [3] -1.5%

COc1ccc2c(c1)[nH]c1c(=O)n(Cc3ccccn3)cnc12
inactive: [1] 3.9% | [2] -1% | [3] -4.7%

CCOC(=O)c1oc2cc(OCC(N)=O)ccc2c(=O)c1-c1ccc(OC)c(OC)c1
inactive: [1] -3.1% | [2] 1.1% | [3] 1.9%

CC(C)Oc1ccc(C2CC(=O)N(c3ccc(C(=O)O)cc3)C2=O)cc1 (configuration not stated)
inactive: [1] 2.1% | [2] -0.7% | [3] -6.7%

CN(C)C(=O)Oc1ccc[n+](C)c1
inactive: [1] -1.5% | [2] -0.6% | [3] -0.5%

CCOC(=O)c1ccc(NC(=S)NCCc2ccccc2F)cc1
inactive: [1] 4.9% | [2] 2.4% | [3] -2.3%

OCCOCCN1CCN(C(c2ccccc2)c2ccc(Cl)cc2)CC1 (configuration not stated)
inactive: [1] 0.1% | [2] -1.8% | [3] 1.1%

COC(=O)c1ccc(-c2ncc(-c3cccc4ccccc34)o2)cc1
inactive: [1] -1.4% | [2] -1.3% | [3] 4.9%

CCCCCCC(=O)N(O)C1CC(=O)N(Cc2ccccc2)C1=O (configuration not stated)
inactive: [1] 0.4% | [2] -0.7% | [3] 3.7%

CCSC(=O)CCCCCCCCCCCO
inactive: [1] 2.8% | [2] 1.5% | [3] 14.5%

Nc1cccc(C(=O)O)c1
inactive: [1] -0.6% | [2] -0.3% | [3] 3.3%

CCCCCC(O)c1cccc(OCc2ccc3ccccc3n2)c1 (configuration not stated)
inactive: [1] 0.9% | [2] 0.6% | [3] -0.8%

C[C@H](NC(=O)C1(c2ccccc2)CCN(C(=O)[C@H]2CSCN2C(=O)OC(C)(C)C)CC1)C(=O)O
inactive: [1] -0.9% | [2] -2% | [3] -10.5%

CC(C)(C)OC(=O)N1CCCC1C(=O)NC(Cc1ccccc1)C(=O)O (stereo not drawn) (Boc-Pro-Phe-OH; configuration not given here)
inactive: [1] -2.1% | [2] -0.8% | [3] -0.3%
